# Experiments:
# Experiment in all cases: PBM binding z-score (relative to random genomic background probes); higher = stronger binding; sequences stand for … in GC…GCGATTGACAGCGTAGAATGAAGG
# [1] = test system: RARb homodimer (NR concentration 270 nM)
# Method in brief: (§1)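 Ligand-free nuclear receptor dimers were applied to custom Agilent 4×180K protein-binding microarrays whose double-stranded probes carried direct-repeat seeds, single-nucleotide variants, half-site ablations and random human genomic background sequences in 34-nt variable regions. Incubation lasted 1 h. Binding z-scores were computed against the random background probes from regression-normalized fluorescence.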
# [2] = test system: RARg:RXRa (NR concentration 270 nM, RXRa partner concentration 90 nM)
# Method in brief: as §1
# [3] = test system: RARg homodimer (NR concentration 270 nM)
# Method in brief: as §1
# [4] = test system: RXRa DBDmut IVT, anti-RXR (DBD mutation: RXRa K156A/R161A, NR concentration 90 nM)
# Method in brief: as §1
# [5] = test system: RXRa homodimer (NR concentration 180 nM)
# Method in brief: as §1
# [6] = test system: THRa:RXRa (NR concentration 90 nM, RXRa partner concentration 90 nM)
# Method in brief: as §1
# [7] = test system: THRa homodimer (NR concentration 90 nM)
# Method in brief: as §1
# [8] = test system: VDR:RXRa (NR concentration 270 nM, RXRa partner concentration 90 nM)
# Method in brief: as §1
# [9] = test system: VDR homodimer (NR concentration 270 nM)
# Method in brief: as §1
Sequence,PBM binding z-score [1],PBM binding z-score [2],PBM binding z-score [3],PBM binding z-score [4],PBM binding z-score [5],PBM binding z-score [6],PBM binding z-score [7],PBM binding z-score [8],PBM binding z-score [9]
TCATATAGGTAAACGGTGAAAGTCGGTGTGGTAA,0.301,0.178,-0.128,1.47,0.601,0.081,0.00294,0.79,-0.132
ATCTCTAGGTGAAGATAGTTCAGTGAATGCAAAT,1.19,1.16,1.27,-0.299,0.687,1.24,0.00291,0.849,0.334
CCTGCTAGGTCATGGTCAGCTCATCTACAGTATG,3.46,3.88,4.57,1.95,2.65,3.24,1.26,1.8,0.458
GCGACTGGGGCAAAGCAGGTTATCATAAGGTTGG,0.97,0.559,0.655,-0.0158,0.368,2.9,0.0261,0.334,-0.46
TCTTGTAGATCAAAGGTAAAGAAAGCCGAAGCCT,-0.121,0.243,-0.165,0.56,0.881,0.386,-0.548,0.385,-0.117
TCTTGTAGATCAACAGGAGATTAAGAAAGATCGA,-1.12,-0.112,-0.181,0.2,0.147,-0.777,-1.13,0.136,-0.417
TTTCGGAGGACACGAAAGGTCAGAGCTCGACATC,4.68,4.88,5.29,0.16,4.66,3.85,1.39,3.54,1.04
CCTCGGAGGACGACAGGAGGTCAGAGCTGCCAGA,2.84,2.54,2.08,-0.23,1.84,2.33,0.421,1.44,0.665
CGAACTAGGTCATCTAGGACAGTGAATACATTGA,2.74,4.13,4.96,2.2,2.99,3.3,1.49,3.73,1.48
CCTACTAGGCCATCAGGTCATTGATATCAACGTT,3.07,2.45,2.56,1.43,1.71,3.32,3.28,2.26,2.51
TATAGCAGGCCAGAGGGTCACTCAAGAGGTACGG,2.58,2.61,2.09,-1,2.67,1.76,-0.288,1.58,0.651
TAGCCTAGGTCATGCGGGGCAGTATAGTGTCGGC,3.26,4.01,4.41,0.368,3.22,3.56,1.08,4.22,1.5
ATATGTAGGTTATCGGGTCATTAAGTTTGCGCAT,3.05,3.13,2.3,1.7,3.23,3.25,2.55,6.04,4.46
